Screens as filed in PubChem BioAssay.
The list is not random: actives were taken first. Their share in the collection is about 4%.
RecA intein inh – inhibitors of M. tuberculosis RecA intein splicing; AID 2221; cell-free RecA intein splicing, fluorescence; P9WHJ3; inhibition, % (no concentration beside the values); actives 0.75% (n = 290,000); in the data active means inhibition above about 30%;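 further: 0% = vehicle wells and 100% = reference inhibitor control wells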
Mtb UGM inh – Mtb UDP-galactopyranose mutase inhibition | P9WIQ1 | purified UGM, fluorescence polarization probe displacement | inhibition, % at 10 µM | actives 0.06% (n = 320,000) | AID 504406; in the data active means inhibition above about 10%, passing the limit was not always enough
Target sequence (P9WIQ1 whole entry, looked up): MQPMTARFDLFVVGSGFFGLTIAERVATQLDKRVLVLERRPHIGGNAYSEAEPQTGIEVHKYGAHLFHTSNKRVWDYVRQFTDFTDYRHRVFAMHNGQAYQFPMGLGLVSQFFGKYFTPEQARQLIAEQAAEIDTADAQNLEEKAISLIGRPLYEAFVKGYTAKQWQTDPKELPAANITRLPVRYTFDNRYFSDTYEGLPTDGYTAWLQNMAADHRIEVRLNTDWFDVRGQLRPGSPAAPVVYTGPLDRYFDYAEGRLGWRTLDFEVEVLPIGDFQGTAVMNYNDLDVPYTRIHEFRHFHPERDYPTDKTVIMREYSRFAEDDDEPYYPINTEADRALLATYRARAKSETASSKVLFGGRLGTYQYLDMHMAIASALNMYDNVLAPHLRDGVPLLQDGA
Mtb bLac sens – beta-lactam sensitization of Mtb H37Rv; inhibition, % at 25 µM; M. tuberculosis H37Rv growth with meropenem, percent inhibition; actives 0.27% (n = 330,000); AID 434955; call rule not given here;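 further: growth measured after seven days incubation then overnight dye step; 0% = bacteria only wells and 100% = bacteria with antibiotic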
FBA Mtb inh – inhibits M. tuberculosis FBA enzyme. purified M. tuberculosis FBA, fluorescence read-out. inhibition, % at 1 µM. actives 2.3% (n = 360,000); in the data active means inhibition above about 27%;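 further: 0% = vehicle and 100% = reference inhibitor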
GDH-TPI counter – inhibits GDH-TPI coupling enzymes, artifact for Mtb FBA screen; inhibition, % at 4.8 µM; actives 1.2% (n = 360,000); GDH-TPI coupled enzyme counterscreen, NADH absorbance; in the data active means inhibition above about 30%;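 further: 0% = DMSO wells and 100% = wells lacking the enzyme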
Rv3671c inh – Rv3671c (M. tuberculosis) protease inhibition; actives 0.048% (n = 320,000); inhibition, % at 5.96 µM; AID 2606; in the data active means inhibition above about 38%;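 further: extracellular domain of Rv3671c used as enzyme; 0% = enzyme with DMSO and 100% = no enzyme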
* = called active by the depositor; i = inactive; nt = not tested or not shown; + = active, no number.

SMILES	RecA intein inh	Mtb UGM inh	Mtb bLac sens	FBA Mtb inh	GDH-TPI counter	Rv3671c inh
O=C(OCCN1C(=O)c2ccccc2C1=O)c1cc(S(=O)(=O)N2CCOCC2)ccc1Cl	2.3	1.1	-1.4	7.5	-4.3	-1.1
CCn1c(=O)c(C(=O)NCCc2ccccc2)c(O)c2ccccc21	4.1	-1.6	-4.8	4.0	-2.8	-16.4
COc1cc(/C=N/NC(=O)c2cccc(C(=O)N/N=C/c3ccc(O)c(OC)c3)n2)ccc1O	-4.0	3.7	6.3	1.8	44.0*	nt
CN(C)C(CNc1ccc(C(F)(F)F)cc1[N+](=O)[O-])c1ccccc1 (stereo unspecified)	4.6	-2.6	8.7	-1.8	-5.4	-2.6
COc1ccc(Oc2c(C)oc3c(CN(C)C)c(O)ccc3c2=O)cc1	0.4	1.9	5.2	42.7*	26.2	-5.1
COc1ccc(N/N=C(/C#N)S(=O)(=O)c2nsc(C)c2C#N)cc1	-0.9	-0.8	1.2	-3.0	37.9*	1.5
CN(C)S(=O)(=O)c1cccc(NC(=O)c2c[nH]c3ccccc23)c1	-4.6	1.3	-3.8	77.8*	-2.3	-28.4
Nc1c2c(nc3ccccc13)CCCC2	0.2	1.5	-2.3	-1.4	13.0	5.1
O=C(Nc1ncc2c(n1)-c1ccccc1CC2)c1ccccc1	-0.1	0.3	0.4	-0.2	2.2	1.1
CCOC(=O)[C@@H]1[C@H]2COc3ccccc3[C@@H]2N2C(=O)N(c3cccc(F)c3)C(=O)[C@@]12C	nt	-1.5	-6.7	1.8	8.1	-1.6
COc1ccc(S(=O)(=O)N(C)C[C@H]2Oc3c(NC(=O)NC(C)C)cccc3C(=O)N([C@H](C)CO)C[C@@H]2C)cc1	nt	3.5	-7.8	-0.1	6.4	5.9
COc1ccc2[nH]c(C(=O)NCc3ccccc3)c(C)c2c1	0.3	1.5	-1.1	40.1*	2.9	-7.0
OCC[C@H]1C[C@@H](O)[C@H](O)[C@]2(Cc3ccccc3CCO2)O1	nt	-0.4	-4.3	0.5	-6.2	0.7
Cc1cc(=O)oc2c3c(cc(OCC(=O)NCc4cccnc4)c12)OC(C)(C)CC3	-9.6	4.8	1.7	+	21.6	-5.6
Cc1cc(C)n2nc(-c3ccccc3)c(-c3ccccc3)c2n1	-7.8	-2.0	5.2	-0.1	5.5	-4.4
O=C(Oc1ccc2ccccc2c1)c1ccco1	35.3*	1.3	94.7	-0.2	2.8	8.3
CNC(=O)c1cc2c(=O)n3cccc(C)c3nc2n(C(C)C)c1=N	i	1.7	-7.7	+	7.2	6.8
O=C(NCCCN1CCOCC1)c1cc2c(s1)-c1ccccc1OC2	-23.7	2.3	-0.6	+	35.3*	-0.1
COc1ccc(C2C(C(C)=O)=C(O)C(=O)N2CCc2ccccc2)c(OC)c1 (stereo unspecified)	-2.1	-0.5	-2.7	-3.3	37.3*	-11.1
COc1cc(/C=N/NC(=O)Cc2ccccc2)cc([N+](=O)[O-])c1O	0.3	2.0	2.3	-7.3	58.6*	7.0
Cc1cc(NC(=O)CSC2=NS(=O)(=O)c3ccccc3N2)no1	-2.8	-0.5	-12.1	1.2	1.4	-9.8
CCCCc1ccc(NC(=S)N2CCCC2)cc1	-0.4	-3.9	3.5	-0.1	5.2	nt
CN(C)S(=O)(=O)c1cccc(NC(=O)COC(=O)c2ccc3ccccc3n2)c1	nt	0.9	-0.8	1.5	-9.2	-16.3
O=C(O)C1CCC(N2C(=O)c3c(Cl)c(Cl)c(Cl)c(Cl)c3C2=O)CC1 (stereo unspecified)	8.1	-1.2	1.9	nt	nt	0.4
C#CCOCCOCCOCCNc1nc(N2CCN(C(=O)[C@H](CCC(=O)O)n3cc([C@@H](N)CCCCN)nn3)CC2)nc(N2CCN(C(=O)[C@H](CCCCN)n3cc([C@@H](N)CC(N)=O)nn3)CC2)n1	nt	0.4	-11.1	-1.1	8.5	0.8
SMILES	RecA intein inh	Mtb UGM inh	Mtb bLac sens	FBA Mtb inh	GDH-TPI counter	Rv3671c inh
Cc1cc(OCC(=O)NCCc2ccc(Cl)cc2)c2c(C)cc(=O)oc2c1	-0.5	-2.0	0.3	4.2	0.8	-0.1
CCCCNC(=O)c1cc2c(=O)n3cccc(C)c3nc2n(Cc2ccccc2)c1=N	i	-1.0	75.8	149.9*	1.4	-4.1
CC(C)COC(=O)N1CCCC(c2cc(C(=O)Nc3ccccc3Cl)no2)C1 (stereo unspecified)	nt	nt	nt	-3.1	4.8	nt
COc1ccc(C(CNC(=O)c2cc3ccccc3cc2OC)N2CCCC2)cc1 (stereo unspecified)	1.5	-2.8	16.1	6.3	33.7*	-0.2
CCN(CC)c1nc(-c2ccc(C(=O)NN)cc2)nc(-c2ccc(C(=O)NN)cc2)n1	-3.7	-1.6	0.3	5.7	15.0	nt
Cc1ccc(C)c(/C(O)=C2\C(=O)C(=O)N(CCCN3CCOCC3)C2c2cccnc2)c1 (stereo unspecified)	-1.6	nt	nt	-2.5	53.5*	nt
N=c1c(C(=O)NCC2CCCO2)cc2c(=O)n3ccccc3nc2n1Cc1ccccc1Cl (stereo unspecified)	-462.6	-2.9	-5.9	166.4*	5.6	-2.1
CC(=O)Nc1ccc(Nc2cc(C)nc3ccccc23)cc1	-0.2	-0.3	-7.0	-0.9	37.9*	-5.5
Cc1ccc(C(=O)Nc2sc3c(c2C(=O)O)CCCC3)o1	-2.5	1.1	11.1	14.1	35.8*	-1.1
O=S(=O)(Nc1nc2ccccc2nc1NCC1CCCO1)c1cccs1 (stereo unspecified)	0.1	0.5	4.3	5.4	26.6	0.4
O=[N+]([O-])c1ccc(N=Nc2ncc[nH]2)cc1	5.5	3.0	99.1	-7.2	19.7	nt
CSc1ccc(/C=N/NC(=O)c2sccc2C)cc1	-2.8	-1.1	1.7	-1.6	45.1*	-6.7
CCN1CCc2c(sc(NC(=O)c3cc4ccccc4cc3OC)c2C(N)=O)C1	-1.4	2.4	96.9	8.6	13.0	-10.9
CC(C(=O)N(C)Cc1cccc(F)c1)N1CCN(S(=O)(=O)c2ccc3c(c2)OCCCO3)CC1 (stereo unspecified)	nt	nt	nt	-1.5	2.4	nt
CCOc1ccc(/C=N/NC(=O)C(=O)NCc2ccco2)cc1	1.1	2.6	0.8	-1.1	33.1*	-2.1
COc1cc(/C=N/Nc2ncc(C(F)(F)F)cc2Cl)cc(OC)c1OC	-3.9	-0.9	17.9	-3.1	31.9*	-5.1
C=CCn1c(O)c(C=Nc2ccc(OC)cc2C)c(=O)[nH]c1=O	-12.2	4.1	50.1	0.1	42.5*	5.8
CCOc1ccc(C(=O)CCC(=O)N2CCN(S(=O)(=O)c3cccc(F)c3)CC2)cc1	nt	-0.4	-1.9	1.7	-6.0	-6.2
Cc1cc(=O)[nH]c(NN=Cc2cc(Br)ccc2O)n1	nt	nt	nt	6.4	28.0	nt
O=C(O)c1ccc(-n2ccnc2)c([N+](=O)[O-])c1	-15.2	2.1	-1.9	-1.6	2.2	0.0
